Screening results as filed in PubChem.
Only a sample is shown.
B2AR arrestin ag: beta-arrestin recruitment by human beta2-adrenergic receptor ligands; HTLA Tango cells, beta-arrestin recruitment, luciferase luminescence, 18 h; Potency, µM (top dose mostly 46.1 µM), actives largely listed as activators; 44,000 tested, under 10 active; AID 1347077
Target sequence (P07550 whole entry, looked up): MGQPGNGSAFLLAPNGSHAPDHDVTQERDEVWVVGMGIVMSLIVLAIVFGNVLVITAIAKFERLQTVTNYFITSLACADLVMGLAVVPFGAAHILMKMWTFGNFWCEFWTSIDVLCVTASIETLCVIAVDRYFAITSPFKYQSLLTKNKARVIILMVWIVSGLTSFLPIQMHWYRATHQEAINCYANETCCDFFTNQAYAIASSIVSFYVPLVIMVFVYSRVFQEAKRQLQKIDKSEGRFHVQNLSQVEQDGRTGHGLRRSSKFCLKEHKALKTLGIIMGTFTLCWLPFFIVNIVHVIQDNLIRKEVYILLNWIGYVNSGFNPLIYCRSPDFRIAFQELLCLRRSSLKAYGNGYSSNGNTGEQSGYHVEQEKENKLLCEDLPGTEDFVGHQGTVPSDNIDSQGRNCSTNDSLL
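Ligand-induced beta-arrestin recruitment to recombinant beta2-AR is measured via a tTA-driven luciferase reporter in Tango cells after 18 hr compound exposure at 37 degrees C. Concentrations span up to 46 microM.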
TSG101-PTAP inh: blocks PTAP binding to human TSG101, validation. AID 1347069. Fluorescence polarization, FITC-PTAP peptide/Tsg101, 20 min. 44,000 tested, under 10 active. Potency, µM (top dose mostly 115 µM), usual class: inhibitors
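Fluorescence polarization binding of Tsg101 binding domain (10 uM final) to FITC-labeled PTAP-motif peptide (50 nM final) in HEPES pH 7.5/NaCl/Tween 20/EDTA/TCEP buffer; 20 min at r.t. Actives by curve class, <25 µM, efficacy <60% inhibition.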
GALK inhibitor: inhibitors of human galactokinase (GALK). P51570. recombinant GALK, Kinase-Glo ATP luminescence, 1 h. Potency, µM (series often up to 57.5 µM), usual class: inhibitors. 44,000 tested, under 10 active
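5 nM GALK; 35 uM ATP; 100 uM D-galactose; 20 mM HEPES pH 8.0, 5 mM MgCl2, 60 mM NaCl, 1 mM DTT, 0.01% BSA; 1 h RT; Kinase-Glo Plus luminescence.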
Each line names hits and unclear results; the compound was inactive in the other large screens. The call rests on the fitted dose curve; in most records, active means well fitted curve in the direction sought with a large enough effect; inconclusive means small, poorly fitted or top-dose-only effect, or another doubt; inactive means no such curve, though single readings can be large; an effect the other way counts as inactive or inconclusive.

Nc1ncc(S(=O)(=O)Nc2ccc(F)cc2F)cn1	none
O=C(CCC1N=C2c3ccccc3N=C(SCc3ccc(Cl)cc3)N2C1=O)NC1CCCCC1 (stereo unspecified)	none
CCOc1ccc(-n2c(=O)c3c(C)c(C)sc3n(Cc3ccccc3C)c2=O)cc1	none
CCOc1ccc(Nc2nc(N)c(C(=O)c3ccccc3Cl)s2)cc1	none
Cc1ccc(CNC(=O)C2CCN(S(=O)(=O)c3cn(C)cn3)CC2)cc1	none
Cc1ccc2c(c1)N(C(=O)N1CCC(C(=O)Nc3cccc(F)c3)CC1)CCO2	none
CCOc1ccc(CNC(=O)CCS(=O)(=O)c2cc3c4c(c2)CCN4C(=O)CC3)cc1OC	none
Cc1cc(Br)cc2c1N(Cc1ccccc1OC(C)C)C(=O)C2=O	none
CC(C)Cn1nc(NC(=O)c2cccc(Cl)c2)c2cc3ccccc3nc21	none
CCOC(=O)c1ccc(NC(=O)c2c(NCc3cccs3)sc3c2CCCCC3)cc1	none
O=C(Nc1cc(Cl)cc(Cl)c1)c1cc(S(=O)(=O)N2CCC3(CC2)OCCO3)ccc1F	none
CCC(C(=O)Nc1cc(C)ccc1C)n1c(=O)c(C(F)(F)F)nc2ccccc21 (stereo unspecified)	none
